Bioassay records deposited in PubChem BioAssay by several laboratories.
Jurkat NFkB inh = inhibitors of the PMA/ionomycin-induced NF-kB reporter in Jurkat cells. PMA/ionomycin-induced NF-kB luciferase reporter, luminescence. inhibition, % at 4 µM. 330,000 compounds, 0.53% hits; in the data active = inhibition above about 50%
Gli-Sufu block = blocks Gli-Sufu signaling in a luciferase reporter | Sufu-KO-LIGHT fibroblasts, Gli luciferase reporter luminescence | inhibition, % at 5 µM | 340,000 compounds, 0.74% hits;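 active = inhibition above about 55%, limit read from the data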
COUP-TFII inh = blocks human COUP-TFII nuclear receptor | HEK293T NGFI-A luciferase reporter, luminescence | inhibition, % at 8.6 µM | 370,000 compounds, 0.7% hits | AID 686940;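 active = inhibition above a per-plate cutoff, mean inhibition of test wells between control levels plus 3 SD, cut at about 38% in these data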;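 also: cells cotransfected with COUP-TFII expression vector driving the NGFI-A reporter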
Target sequence (P24468 whole entry, looked up): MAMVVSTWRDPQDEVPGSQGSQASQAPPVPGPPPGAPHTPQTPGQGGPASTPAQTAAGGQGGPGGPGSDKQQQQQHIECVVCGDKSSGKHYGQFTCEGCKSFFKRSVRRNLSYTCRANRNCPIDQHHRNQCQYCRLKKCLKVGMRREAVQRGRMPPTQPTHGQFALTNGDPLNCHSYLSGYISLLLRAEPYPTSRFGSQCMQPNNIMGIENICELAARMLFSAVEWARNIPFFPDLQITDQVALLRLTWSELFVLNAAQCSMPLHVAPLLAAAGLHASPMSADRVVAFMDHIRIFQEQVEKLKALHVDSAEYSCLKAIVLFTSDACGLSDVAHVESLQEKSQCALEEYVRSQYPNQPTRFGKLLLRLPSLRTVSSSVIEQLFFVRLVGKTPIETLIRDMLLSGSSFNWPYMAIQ
H9c2 TAG inh = reduces triacylglycerol accumulation in H9c2 cells; AID 651582; Nile Red lipid (TAG) fluorescence; cells loaded with 200 µM oleic acid; 230,000 compounds, 0.66% hits; inhibition, % at 12.5 µM;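 active = pattern-corrected inhibition of lipid staining of at least 50% with the nuclear-stain viability signal not falling by more than 50%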
697 NFkB inh = inhibitors of the PMA/ionomycin-induced NF-kB reporter in 697 B cells. 697 B-cell NF-kB luciferase reporter, 16 h. inhibition, % at 4 µM. 330,000 compounds, 0.33% hits; in the data active = inhibition above about 35%
H9c2 protect = protects H9c2 cardiomyocytes from peroxide injury. protection from H2O2 cell death, % at 20 µM. 360,000 compounds, 0.63% hits. H2O2 injury protection, ATPLite, 2 h. AID 588492;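 active = compounds giving at least 50% protection of heart cells from peroxide-induced death in the single-dose screen, raw or plate-pattern-corrected value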
Hits are given with their value; – = inactive; · = no result given. Rows were chosen to be rich in hits. Some 2.6% of all compounds tested hit in one or more screens of this group.

SMILES	Jurkat NFkB inh	Gli-Sufu block	COUP-TFII inh	H9c2 TAG inh	697 NFkB inh	H9c2 protect
CC(C)(C)OC(=O)NCc1ccc(NC(=O)c2nc[nH]c2C(=O)NCCCNC(=O)c2[nH]cnc2C(=O)Nc2ccc(CNC(=O)OC(C)(C)C)cc2)cc1	–	–	·	–	–	52.3
Oc1c(C(Nc2nccs2)c2ccc(C(F)(F)F)cc2)ccc2cccnc12 (stereo not drawn)	·	–	–	60	·	–
O=C(c1ccccc1)N1CCN(C(=O)N2CCOCC2)CC1	–	–	–	–	–	–
CC(C)(C)NC(=O)CSc1nnc(-c2ccncc2)n1Cc1ccccc1	–	–	–	–	–	–
O=C(Cn1[nH]c(=O)c2ccccc2c1=O)OCC(=O)N(Cc1ccccc1)Cc1ccccc1	–	–	–	–	–	106
CC(OC(=O)Cn1[nH]c(=O)c2ccccc2c1=O)C(=O)Nc1ccc(F)cc1 (stereo not drawn)	–	–	–	–	–	62
CCn1c(=O)cc(OCC(=O)Nc2ccc3c(c2)OCCO3)c2ccccc21	–	–	–	·	–	–
Cc1nn(-c2ccccc2)c(C)c1/C=N/NC(=O)c1cc(C(C)(C)C)[nH]n1	–	–	–	–	–	54
COC(=O)c1ccc(Cl)c(NC(=O)NC23CC4CC(CC(C4)C2)C3)c1	–	–	–	70	–	–
c1csc(CNc2ccc3c(c2)OCCO3)c1	·	–	64	·	·	–
COc1ccc(/C=C2\CC3(OC(=O)c4cccc(F)c4)CCCN2C3)cc1 (stereo not drawn)	·	·	–	·	·	·
C=CCN1C(=O)[C@@H](CC(=O)NCc2ccccc2)[C@]2(C(=O)OC)CCCCC=C12	·	·	–	·	·	·
COc1cccc(C2CC=C(C(=O)O)CN2S(=O)(=O)c2ccc(C)cc2)c1 (stereo not drawn)	·	·	–	·	·	·
Cc1ccc(NC(=O)CSC(C)C(=O)OCc2cc(=O)oc3cc(O)ccc23)cc1 (stereo not drawn)	·	·	–	–	·	66.6
CC1=C[C@]2(C[N+](Cc3ccccc3)=C(N)N2)n2c(=O)n(-c3ccccc3)c(=O)n2C1	·	·	–	·	·	·
COC(=O)c1cc(OC)c(OC)cc1NC(=O)c1ccc(C)o1	–	–	·	·	–	50
CCCCC(CC)CN=C(N)NC(N)=NCCCCCCN=C(N)NC(N)=NCC(CC)CCCC (stereo not drawn)	–	67	·	–	–	–
O=C(OCc1ccccc1)[C@H](Cc1ccccc1)NC(=O)[C@@H]1CC=C[C@@H]2CCN(Cc3ccccc3)C(=O)[C@@H]21	·	·	–	·	·	·
NS(=O)(=O)c1ccc(NC(=O)CSc2nnc(-c3cccs3)o2)cc1	·	·	–	·	·	·
CC(=O)c1ccc(N2CCN(C(=O)c3cc(-c4cccnc4)nc4ccc(Br)cc34)CC2)cc1	–	–	–	–	–	53
Cc1ccc(NC(=O)N2CCC(N(C)CCC(C)C)CC2)cc1F	·	·	–	·	·	·
Cc1nn2c(-c3cccc(NC(=O)c4ccco4)c3)nnc2c2ccccc12	–	–	–	–	–	80
CN(C)CCCN(C(=O)CCc1ccccc1)c1nc2ccc(Br)cc2s1	–	–	–	98	–	–
Brc1ccc2nc(-c3ccc(CN4CCC5(CC4)CNc4ccccc45)cc3)c(-c3ccccc3)nc2c1	·	·	–	·	·	·
COc1ccc(OC)c(NC(=O)CN(c2ccc(C)cc2)S(=O)(=O)c2c(C)noc2C)c1	–	–	–	–	–	–
SMILES	Jurkat NFkB inh	Gli-Sufu block	COUP-TFII inh	H9c2 TAG inh	697 NFkB inh	H9c2 protect
CN(Cc1cn(Cc2ccccc2)nn1)S(=O)(=O)c1ccc(F)cc1Br	·	·	–	·	·	·
CCC(=O)Nc1ccc2c(c1)C(=O)N(C)[C@@H]1CC[C@@H](CC(=O)NCc3ccc(OC)cc3)O[C@H]1CO2	·	·	–	·	·	·
COc1cccc(CNC(=O)[C@H]2CCCN2C(=O)[C@H]2CCCN2C(=O)c2c(F)cccc2F)c1	·	·	–	·	·	·
COc1cc2c(C#CCCO)c(-c3ccsc3)oc(=O)c2cc1OC	–	–	–	–	–	64
CCOC(=O)c1[nH]c2cc(OC)c(OC)cc2c1NC(=O)C(C)N1CCN(Cc2ccccc2)CC1 (stereo not drawn)	–	–	–	–	–	56
Oc1ccc(N=Nc2cccc(C(F)(F)F)c2)cc1C=Nc1ccc(N2CCOCC2)cc1	–	–	–	·	–	75.7
O=C(Nc1nc2ccccc2[nH]1)c1ccccc1O	–	–	–	·	–	–
O=C(NC1CCCc2c1cnn2-c1ccc(F)cc1F)c1ccccc1N1CCOCC1 (stereo not drawn)	–	–	–	–	–	–
C=C1C(=O)OC2CC1C(O)CC(C)=CCCC(C)=CC(O)CC2C (stereo not drawn)	·	–	47	–	·	–
COc1cccc(CN(C)C(=O)[C@@H](Cc2ccccc2)NC(=O)[C@H]2O[C@@H](n3ccc(=O)[nH]c3=O)[C@H](O)[C@@H]2O)c1	·	·	–	·	·	·
CC(C)(C)OC(=O)C[C@@H]1C/C=C\C[C@@H](CC(=O)N(CCO)Cc2ccccc2)C(=O)NC[C@H](c2ccccc2)OC1=O	–	–	–	–	–	92.2
CC(C)(C)OC(=O)NCc1ccc(NC(=O)c2nc[nH]c2C(=O)NCCCCCCNC(=O)c2[nH]cnc2C(=O)Nc2ccc(CNC(=O)OC(C)(C)C)cc2)cc1	–	–	–	–	–	50.6
CC(=O)NC(c1ccco1)c1cc(F)c2cccnc2c1O (stereo not drawn)	–	–	–	–	–	50
CC(=O)N[C@@H]1C[C@@H]2O[C@H](CO)CC[C@@H]2O[C@@H]1CCc1ccc(C#CC2(O)CCCC2)cc1	·	·	–	·	·	·
O=[N+]([O-])c1cc(Cc2ccccc2)cc(C=Nc2ccc(N3CCOCC3)cc2)c1O	·	–	·	·	·	85.5
Cc1ccc(CNc2ccc3c(c2)ncn3C)cc1	–	–	–	·	–	–
N#Cc1c2ccc(O)cc2n2ccccc12	–	–	–	–	–	69
O=C(COC(=O)Cn1[nH]c(=O)c2ccccc2c1=O)NNC(=O)c1ccccc1	–	–	–	–	–	93
COC(=O)c1ccccc1NC(=O)c1cnn2c(C)cc(C)nc12	–	–	–	–	–	–
CN(C)c1nc2c(N)ncnc2n1C1OC(CO)C(O)C1O (stereo not drawn)	·	–	–	–	·	–
Cc1[nH]c2ccccc2c1/C=N/NC(=O)c1cc(-c2cccs2)[nH]n1	–	–	–	·	–	51
CCCCNc1c(-c2ccc(OC)c(SC3CCCCC3)c2)nc2ccc(C)cn12	–	–	–	–	–	–
C[C@H]1[C@H](NC(=O)c2cccc(C(F)(F)F)c2)CC[C@@]23CCCN2C(=O)CCC[C@@H]13	·	·	–	·	·	·
Cc1cc(C)cc(-n2ncc3c2CCCC3NC(=O)C2(C(N)=O)CC2)c1 (stereo not drawn)	–	–	–	–	–	–
CC(C)C(=O)NC(c1cccc([N+](=O)[O-])c1)c1ccc2cccnc2c1O (stereo not drawn)	–	74	–	–	–	–
O=C(CCCN1C(=O)/C(=C\c2ccccc2)SC1=S)Nc1ccc(O)cc1	–	–	–	·	–	–
c1ccc(-c2nc(-n3ccnc3)nc(-n3ccnc3)n2)cc1	–	–	–	–	–	74
COCCN1Cc2cc(C(=O)OC)c3c(c2C1=O)c1cc(F)ccc1n3S(=O)(=O)c1ccc(C)cc1	·	·	–	·	·	·
Cn1c(=O)c2[nH]c(NN=Cc3ccccc3)nc2n(C)c1=O	·	–	–	–	·	–
